For test [1], the target named is T1, Tyrosine-protein kinase ITK/TSK (Homo sapiens) (UniProt Q08881).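 Also: values are mean percent inhibition of ITK from the GSK PKIS screen.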
T1 sequence (whole entry): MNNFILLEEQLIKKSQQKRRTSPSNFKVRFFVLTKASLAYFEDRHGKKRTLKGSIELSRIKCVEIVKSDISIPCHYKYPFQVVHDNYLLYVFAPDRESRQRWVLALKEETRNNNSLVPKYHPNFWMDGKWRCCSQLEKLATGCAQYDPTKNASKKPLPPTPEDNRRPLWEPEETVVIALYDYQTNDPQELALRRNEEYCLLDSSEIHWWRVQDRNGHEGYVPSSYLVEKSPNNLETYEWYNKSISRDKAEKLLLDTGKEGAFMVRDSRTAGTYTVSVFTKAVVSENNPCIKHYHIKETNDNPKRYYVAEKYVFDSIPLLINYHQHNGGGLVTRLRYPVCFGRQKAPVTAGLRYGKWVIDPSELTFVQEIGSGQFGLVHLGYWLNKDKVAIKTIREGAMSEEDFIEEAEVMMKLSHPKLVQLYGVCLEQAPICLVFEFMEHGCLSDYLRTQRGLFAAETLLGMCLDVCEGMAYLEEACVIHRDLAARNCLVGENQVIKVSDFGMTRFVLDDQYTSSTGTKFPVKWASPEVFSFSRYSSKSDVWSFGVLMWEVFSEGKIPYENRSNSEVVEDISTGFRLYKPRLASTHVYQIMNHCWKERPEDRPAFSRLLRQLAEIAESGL
The note with it: at 1 µM.

Test [2] has as its target Tyrosine-protein kinase JAK1 (Homo sapiens) (UniProt P23458). Conditions: at 0.1 µM.
Test [3] shares this target. The note with it: at 1 µM.
Test [4] has as its target Tyrosine-protein kinase JAK2 (Homo sapiens) (UniProt O60674). The note with it: at 0.1 µM.
Test [5] shares this target. Conditions: at 1 µM.
The target of test [6] is T2, Tyrosine-protein kinase JAK3 (Homo sapiens) (UniProt P52333).
T2 sequence (whole entry): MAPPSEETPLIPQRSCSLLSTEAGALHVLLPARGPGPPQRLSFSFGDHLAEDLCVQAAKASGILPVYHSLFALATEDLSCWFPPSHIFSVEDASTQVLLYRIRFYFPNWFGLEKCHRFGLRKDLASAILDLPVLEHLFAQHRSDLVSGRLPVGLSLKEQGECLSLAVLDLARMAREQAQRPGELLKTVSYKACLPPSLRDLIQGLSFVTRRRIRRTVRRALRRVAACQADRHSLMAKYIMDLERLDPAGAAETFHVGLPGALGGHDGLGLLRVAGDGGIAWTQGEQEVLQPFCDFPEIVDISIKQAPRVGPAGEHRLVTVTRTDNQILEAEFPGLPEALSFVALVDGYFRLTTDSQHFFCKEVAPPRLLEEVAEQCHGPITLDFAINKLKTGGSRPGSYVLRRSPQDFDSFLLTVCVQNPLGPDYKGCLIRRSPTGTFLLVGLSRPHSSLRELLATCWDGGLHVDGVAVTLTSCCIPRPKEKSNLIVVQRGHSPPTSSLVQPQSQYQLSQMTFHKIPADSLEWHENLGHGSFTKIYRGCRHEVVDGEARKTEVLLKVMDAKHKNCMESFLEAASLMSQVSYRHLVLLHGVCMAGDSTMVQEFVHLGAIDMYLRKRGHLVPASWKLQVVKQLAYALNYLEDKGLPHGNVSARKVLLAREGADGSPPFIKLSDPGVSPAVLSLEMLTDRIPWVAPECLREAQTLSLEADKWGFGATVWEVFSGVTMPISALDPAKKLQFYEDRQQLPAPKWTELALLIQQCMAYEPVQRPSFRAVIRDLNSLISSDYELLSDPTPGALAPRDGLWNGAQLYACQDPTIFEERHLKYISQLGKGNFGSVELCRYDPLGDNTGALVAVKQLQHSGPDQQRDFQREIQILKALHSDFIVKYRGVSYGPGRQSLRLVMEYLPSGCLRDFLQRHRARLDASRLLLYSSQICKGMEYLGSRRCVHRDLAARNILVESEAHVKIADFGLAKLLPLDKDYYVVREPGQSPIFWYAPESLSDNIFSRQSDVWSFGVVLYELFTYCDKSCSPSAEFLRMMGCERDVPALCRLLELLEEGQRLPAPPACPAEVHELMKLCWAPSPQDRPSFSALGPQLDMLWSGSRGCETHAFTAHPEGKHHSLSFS
Conditions: at 0.1 µM.

The target in test [7] is T2, Tyrosine-protein kinase JAK3 (Homo sapiens). The note with it: at 1 µM.
In test [8] the target is Vascular endothelial growth factor receptor 2 (Homo sapiens) (UniProt P35968). The note with it: at 0.1 µM.
The target is the same in test [9]. Conditions: at 1 µM.
The target of test [10] is Mast/stem cell growth factor receptor Kit (Homo sapiens) (UniProt P10721). Conditions: at 0.1 µM.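 Also: values are mean inhibition of KIT, from the GSK PKIS dataset.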
Sequence of Mast/stem cell growth factor receptor Kit (Homo sapiens) (P10721 whole entry): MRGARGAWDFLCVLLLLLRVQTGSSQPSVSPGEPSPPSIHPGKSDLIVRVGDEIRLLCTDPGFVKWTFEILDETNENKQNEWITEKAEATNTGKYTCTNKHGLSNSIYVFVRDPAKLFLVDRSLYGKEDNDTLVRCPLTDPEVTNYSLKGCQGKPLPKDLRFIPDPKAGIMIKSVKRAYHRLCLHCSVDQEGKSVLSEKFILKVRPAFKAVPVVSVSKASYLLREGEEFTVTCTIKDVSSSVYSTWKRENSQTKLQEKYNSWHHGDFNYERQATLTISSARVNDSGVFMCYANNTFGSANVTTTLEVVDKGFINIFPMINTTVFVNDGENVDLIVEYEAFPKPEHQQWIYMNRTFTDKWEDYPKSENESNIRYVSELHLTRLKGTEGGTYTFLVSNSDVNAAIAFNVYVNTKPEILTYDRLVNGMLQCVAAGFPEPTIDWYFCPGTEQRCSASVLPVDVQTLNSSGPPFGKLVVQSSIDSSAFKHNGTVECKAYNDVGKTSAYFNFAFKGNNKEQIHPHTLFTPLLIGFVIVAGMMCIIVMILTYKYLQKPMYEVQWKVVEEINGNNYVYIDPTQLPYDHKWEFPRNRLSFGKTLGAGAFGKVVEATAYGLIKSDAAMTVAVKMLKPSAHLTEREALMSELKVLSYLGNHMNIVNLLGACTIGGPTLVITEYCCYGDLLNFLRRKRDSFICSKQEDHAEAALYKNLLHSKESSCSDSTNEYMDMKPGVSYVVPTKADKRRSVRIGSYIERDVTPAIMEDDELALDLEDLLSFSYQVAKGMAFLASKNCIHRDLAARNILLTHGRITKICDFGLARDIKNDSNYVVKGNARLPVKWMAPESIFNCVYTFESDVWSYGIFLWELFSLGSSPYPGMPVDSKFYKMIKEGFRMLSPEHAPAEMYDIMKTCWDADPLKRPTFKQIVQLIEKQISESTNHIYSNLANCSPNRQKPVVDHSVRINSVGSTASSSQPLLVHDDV

Sequence of Tyrosine-protein kinase JAK2 (Homo sapiens) (O60674 whole entry): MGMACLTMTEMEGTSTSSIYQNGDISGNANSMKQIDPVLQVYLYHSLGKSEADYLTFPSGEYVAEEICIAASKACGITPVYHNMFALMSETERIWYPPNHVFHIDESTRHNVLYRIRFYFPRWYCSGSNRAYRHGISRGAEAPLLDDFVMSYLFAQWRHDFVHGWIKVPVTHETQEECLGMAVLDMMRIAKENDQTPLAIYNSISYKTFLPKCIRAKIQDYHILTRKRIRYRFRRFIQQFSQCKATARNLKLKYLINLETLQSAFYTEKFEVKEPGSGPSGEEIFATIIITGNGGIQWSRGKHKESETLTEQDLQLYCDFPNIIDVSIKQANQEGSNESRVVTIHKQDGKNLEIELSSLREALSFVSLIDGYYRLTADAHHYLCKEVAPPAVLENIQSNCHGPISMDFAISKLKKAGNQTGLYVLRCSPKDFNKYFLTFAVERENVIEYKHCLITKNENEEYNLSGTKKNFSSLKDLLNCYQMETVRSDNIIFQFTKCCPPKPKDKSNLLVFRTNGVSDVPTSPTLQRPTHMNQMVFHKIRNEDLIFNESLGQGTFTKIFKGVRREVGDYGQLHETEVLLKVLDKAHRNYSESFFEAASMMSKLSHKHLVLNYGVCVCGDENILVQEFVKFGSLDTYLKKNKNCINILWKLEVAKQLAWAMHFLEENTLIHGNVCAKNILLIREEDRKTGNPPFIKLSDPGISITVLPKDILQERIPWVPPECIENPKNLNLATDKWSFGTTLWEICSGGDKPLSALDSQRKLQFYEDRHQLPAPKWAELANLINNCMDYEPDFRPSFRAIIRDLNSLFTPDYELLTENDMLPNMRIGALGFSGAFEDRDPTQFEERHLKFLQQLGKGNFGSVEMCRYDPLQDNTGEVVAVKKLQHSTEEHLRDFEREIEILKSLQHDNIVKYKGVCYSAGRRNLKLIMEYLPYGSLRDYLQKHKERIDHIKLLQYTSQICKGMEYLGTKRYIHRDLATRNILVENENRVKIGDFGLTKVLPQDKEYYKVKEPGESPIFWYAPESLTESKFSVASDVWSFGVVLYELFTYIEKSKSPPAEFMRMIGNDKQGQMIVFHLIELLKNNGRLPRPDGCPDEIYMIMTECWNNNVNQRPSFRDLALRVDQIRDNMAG
Sequence of Vascular endothelial growth factor receptor 2 (Homo sapiens) (P35968 whole entry): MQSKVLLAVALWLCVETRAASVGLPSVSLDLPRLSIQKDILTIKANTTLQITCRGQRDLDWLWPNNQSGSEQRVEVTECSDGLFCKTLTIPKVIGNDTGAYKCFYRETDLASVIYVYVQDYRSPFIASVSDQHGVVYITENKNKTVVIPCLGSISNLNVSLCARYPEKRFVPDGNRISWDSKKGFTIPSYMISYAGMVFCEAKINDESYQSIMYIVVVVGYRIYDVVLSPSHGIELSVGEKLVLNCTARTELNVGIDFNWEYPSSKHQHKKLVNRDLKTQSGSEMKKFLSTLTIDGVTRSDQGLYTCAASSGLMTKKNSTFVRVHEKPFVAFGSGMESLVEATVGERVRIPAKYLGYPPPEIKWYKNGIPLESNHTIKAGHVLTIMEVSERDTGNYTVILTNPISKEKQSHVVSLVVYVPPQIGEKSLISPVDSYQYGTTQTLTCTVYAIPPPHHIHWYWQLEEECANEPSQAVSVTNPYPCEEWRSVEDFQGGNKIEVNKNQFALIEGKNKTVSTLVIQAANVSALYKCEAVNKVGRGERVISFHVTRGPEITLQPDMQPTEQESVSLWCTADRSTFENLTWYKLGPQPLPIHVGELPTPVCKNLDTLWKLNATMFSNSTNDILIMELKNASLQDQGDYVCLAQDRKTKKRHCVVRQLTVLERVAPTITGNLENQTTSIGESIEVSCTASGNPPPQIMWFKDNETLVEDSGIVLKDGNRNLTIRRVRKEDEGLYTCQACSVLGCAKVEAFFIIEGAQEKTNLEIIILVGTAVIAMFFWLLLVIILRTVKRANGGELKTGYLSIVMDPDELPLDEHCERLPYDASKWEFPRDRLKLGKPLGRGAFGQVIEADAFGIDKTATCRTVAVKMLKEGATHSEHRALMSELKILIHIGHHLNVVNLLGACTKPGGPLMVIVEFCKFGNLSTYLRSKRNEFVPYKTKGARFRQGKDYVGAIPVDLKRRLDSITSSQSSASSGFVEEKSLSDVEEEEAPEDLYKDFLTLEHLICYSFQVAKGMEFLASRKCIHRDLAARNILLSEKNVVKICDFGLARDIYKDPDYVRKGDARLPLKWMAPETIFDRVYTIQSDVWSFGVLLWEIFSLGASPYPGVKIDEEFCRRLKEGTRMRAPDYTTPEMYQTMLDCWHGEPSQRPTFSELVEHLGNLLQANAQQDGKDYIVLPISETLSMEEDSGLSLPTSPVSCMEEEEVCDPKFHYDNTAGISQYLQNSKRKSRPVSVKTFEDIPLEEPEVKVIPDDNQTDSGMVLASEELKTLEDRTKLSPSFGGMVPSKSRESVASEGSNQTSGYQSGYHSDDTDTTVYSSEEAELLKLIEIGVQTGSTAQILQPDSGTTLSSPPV
Sequence of Tyrosine-protein kinase JAK1 (Homo sapiens) (P23458 whole entry): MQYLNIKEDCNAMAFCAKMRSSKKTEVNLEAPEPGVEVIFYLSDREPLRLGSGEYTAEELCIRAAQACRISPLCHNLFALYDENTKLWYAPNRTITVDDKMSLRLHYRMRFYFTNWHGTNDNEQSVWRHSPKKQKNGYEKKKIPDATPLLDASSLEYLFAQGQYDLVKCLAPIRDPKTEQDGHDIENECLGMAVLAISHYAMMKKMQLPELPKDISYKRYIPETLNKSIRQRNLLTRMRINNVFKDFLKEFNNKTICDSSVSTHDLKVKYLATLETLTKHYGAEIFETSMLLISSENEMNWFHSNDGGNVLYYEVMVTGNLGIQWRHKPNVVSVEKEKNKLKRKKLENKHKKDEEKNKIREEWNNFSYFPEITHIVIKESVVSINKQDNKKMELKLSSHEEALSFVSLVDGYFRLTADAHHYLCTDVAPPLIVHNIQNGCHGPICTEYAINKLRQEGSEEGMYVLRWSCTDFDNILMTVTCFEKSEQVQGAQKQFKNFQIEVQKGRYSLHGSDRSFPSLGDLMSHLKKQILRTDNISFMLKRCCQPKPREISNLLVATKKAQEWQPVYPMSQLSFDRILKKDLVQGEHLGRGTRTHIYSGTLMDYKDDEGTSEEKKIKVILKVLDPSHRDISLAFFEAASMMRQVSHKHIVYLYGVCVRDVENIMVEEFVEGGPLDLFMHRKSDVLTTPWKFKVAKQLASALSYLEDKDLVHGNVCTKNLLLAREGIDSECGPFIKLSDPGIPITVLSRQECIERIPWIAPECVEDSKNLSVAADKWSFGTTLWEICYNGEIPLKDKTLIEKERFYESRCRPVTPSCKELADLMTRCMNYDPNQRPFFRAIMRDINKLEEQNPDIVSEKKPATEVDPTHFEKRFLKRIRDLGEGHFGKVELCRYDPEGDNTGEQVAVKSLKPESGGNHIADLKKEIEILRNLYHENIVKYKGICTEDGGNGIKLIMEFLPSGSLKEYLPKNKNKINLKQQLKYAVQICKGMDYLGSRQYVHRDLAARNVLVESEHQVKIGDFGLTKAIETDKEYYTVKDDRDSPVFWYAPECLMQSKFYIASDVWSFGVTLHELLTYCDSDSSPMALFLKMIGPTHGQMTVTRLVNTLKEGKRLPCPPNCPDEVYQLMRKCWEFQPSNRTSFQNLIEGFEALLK

As for `CS(=O)(=O)CCNCc1cc(-c2cc3c(Nc4ccc(OCc5cccc(F)c5)c(Cl)c4)ncnc3s2)cs1`, the inhibition (as a rule, the drop in the measured response relative to a control, in per cent) in test [1] was 3.04%; in test [2], -1.42%; in test [3] it was 3.76%; in test [4] it was 2.28%; in [5] it was 5.69%; in test [6], -2.63%. The inhibition in test [7] is -0.49%; in test [8] it was 6.12%; in test [9] it was 8.97%; in [10], 7.21%.
As for `COc1cccc(/C=N/Nc2ncnc3c2cnn3-c2cccc(OC)c2)c1`, the inhibition is 0.34% in [1]; 1.61% in test [2]; 4.23% in [3]; 3.55% in test [4]; 5.22% in test [5]; -1.99% in test [6]. The inhibition in [7] was -2.7%; in [8], 5.88%; in [9] it was 11.2%; in test [10], 6.67%.
Take `CN1CCN(CCCNc2nc3ccc(Oc4ccc(NC(=O)Nc5cc(C(F)(F)F)ccc5F)cc4)cc3[nH]2)CC1`: the inhibition in [1] was -1.94%; in test [2], 6.45%; in test [3] it was 1.78%; in test [4] it was 3.76%; in test [5] it was 6.4%; in test [6], -2.58%. For the same molecule, the inhibition in [7] was 0.29%; in test [8] it was 38.6%; in [9], 71.9%; in [10] it was 48.5%.
Take `CCc1cccc(CC)c1/C=C/c1cncc(C(=O)NC)c1`: the inhibition was 2.29% in test [1]; 2.03% in [2]; 1.99% in test [4]; 1.71% in test [5]; -1.8% in test [6]; 0.86% in [7]. Moreover, the results for the inhibition in test [8], in [9] and in test [10] were 6.02%, 8.91% and 1%, respectively.
Turning to `O=C(Nc1ccc(Oc2ccc3[nH]c(NC(=O)c4ccccc4)nc3c2)cc1)Nc1cc(C(F)(F)F)ccc1F`, the inhibition was 2.09% in test [1]; 1.88% in test [2]; 7.18% in [3]; 1.51% in test [4]; 4.06% in [5]; -0.16% in test [6]. Besides, the inhibition was 9.29% in test [7] and 10.4% in [10].
Consider `CN(C)CCOc1ccc(-c2cc(-c3ccc4c(c3)CCC4=NO)c(-c3ccncc3)o2)cc1`, for which the inhibition was 0.28% in test [1]; 1.5% in [2]; 0.68% in test [3]; 0.4% in test [4]; -1.64% in test [5]; -0.61% in [6]. Also, the inhibition is 1.8% in [7], -0.68% in test [8], 0.23% in test [9] and -2.06% in test [10].
With `O=C1NC(=O)C(c2cccc(Cl)c2)=C1Nc1ccc(Cl)c(C(=O)O)c1`, the inhibition is 0.9% in test [1]; 4.75% in [2]; 13.7% in test [3]; 0.64% in test [4]; 0.7% in [5]; -0.9% in [6]. Moreover, the inhibition was determined as 9.29% in test [7], 6.04% in test [8], 23.5% in test [9] and 6.54% in [10].
Turning to `CN(C)c1ccc2c(c1)/C(=C/Nc1ccc(S(N)(=O)=O)cc1)C(=O)N2`, the inhibition is 3.68% in [1]; 0.51% in test [2]; 14.2% in [3]; 0.74% in test [4]; 2.09% in test [5]; -0.16% in test [6]. The inhibition in test [7] was 20.4%; in test [8], 14.6%; in test [9] it was 53.6%; in [10], 4.04%.
Consider `CCS(=O)(=O)c1ccc(OC)c(Nc2ncc(-c3ccccc3Cl)o2)c1`, for which the inhibition in [1] is 1.73%; in [2] it was 5.17%; in test [3], -2.96%; in test [4], 1.84%; in test [5] it was 0.94%; in [6], 0.9%. Moreover, the inhibition in test [7] was 4.04%; in test [8], 8.35%; in test [9] it was 33.8%; in [10], 17.3%.
`Fc1ccc(-c2c(-c3ccncc3)nc3n2CCS3)cc1`: the inhibition is -2.17% in test [1]; 1.7% in [2]; 10.2% in [3]; 0.77% in test [4]; 4.51% in test [5]; -3.51% in [6]. Also, the inhibition amounted to 2.02% in test [7], 5.2% in test [8], 9.29% in [9] and 3.82% in [10].
Consider `Fc1ccc(-c2ncn(CCCN3CCOCC3)c2-c2ccncc2)cc1`, for which the inhibition in test [1] was 1.2%; in [2] it was 1.72%; in test [3], -1.2%; in test [4], -0.43%; in [5], 0.65%; in test [6] it was 0.1%. Moreover, the inhibition in test [7] was 1.07%; in test [8], -0.88%; in [9], 1%; in test [10], -3.23%.
In the case of `O=C1Nc2ccccc2/C1=C/Nc1ccc(-n2cncn2)cc1`, the inhibition was 4.51% in test [1]; 5.01% in [2]; 29.9% in [3]; 0.53% in test [4]; 0.69% in test [5]; -1.1% in test [6]. In addition, the inhibition in test [7] turned out to be 6.49%; in test [8] it was 7.9%; in test [9] it was 37.3%; in test [10], 21.5%.
For `Cc1ccc(C(=O)NC2CCC2)cc1-c1ccc(C(=O)NCC2CC2)cc1`, the inhibition in [1] was 1.48%; in test [2], 0.07%; in [3], 0.59%; in test [4], 0.91%; in test [5], 0.54%; in test [6], -1.22%. Besides, the inhibition in test [7] came to 1.06%; in test [8], 3.33%; in [9] it was 3.21%; in test [10], 2.49%.
Consider `CCC(=O)Nc1ccc(C)c(-c2ccc(C(=O)NCC3CC3)cc2)c1`, for which the inhibition in [1] was -0.1%; in [2], 2.44%; in [3], 4.69%; in test [4] it was 1.7%; in test [5], 1.15%; in [6] it was -1.95%. Besides, the inhibition in test [7] is -0.85%; in [8] it was 3.67%; in test [9], 9.29%; in test [10] it was 4.93%.
In the case of `NC(=O)Cc1ccccc1Oc1nccc(-c2c(-c3ccc(F)cc3)ncn2C2CCNCC2)n1`, the inhibition in [1] was 1%; in test [2], 2.63%; in test [3], -2.73%; in test [4], 0.56%; in [5] it was -0.85%; in test [6], -1.1%. Further, the inhibition worked out at 0.74% in test [7], 1.89% in test [8], 3.48% in [9] and 1.71% in test [10].
As to `COC(=O)Nc1nc2ccc(Sc3ccc(NC(=O)Nc4cc(C(F)(F)F)ccc4F)cc3)cc2[nH]1`, the inhibition in test [1] is 0.87%; in test [2] it was 0.69%; in test [3], -4.92%; in [4] it was 32.5%; in test [5] it was 2.1%; in test [6], -1.15%. For the same molecule, the figures for the inhibition in [7] and in [10] were 2.49% and 1.63%, respectively.
`COc1cc2ncn(-c3cc(OCc4ccccc4C(F)(F)F)c(C(C)=O)s3)c2cc1OC`: the inhibition in [1] is 6.89%; in [2], 2.15%; in test [3], 2.47%; in test [4] it was 1.06%; in test [5], -0.01%; in [6], -2.98%. For the same molecule, the inhibition is -1.59% in test [7], 3.96% in test [8], 7.57% in [9] and 3.46% in test [10].

The values are drawn from ChEMBL document CHEMBL1961873, “Compounds: GSK PKIS; Assays: Nanosyn kinase panel” (2012).
